Results from PubChem BioAssay (NCI).
About 83,000 compounds went through this panel and 20% of them were active in at least one assay; those are over-represented in the sample as a whole.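 Cells were grown in 96-well plates and exposed to the test compound at a single concentration for 48 hours; results are reported as percent growth, with values below 10 considered active.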 Activity calls are given as the source filed them.

What was measured:
Experiment in all cases: NCI-60 one-dose screen, 48 h (100 = growth as untreated, 0 = no growth, -100 = all killed)
Details in all cases: 10 µM unless noted
[1] = tested on: MOLT-4 leukemia
[2] = tested on: SR leukemia
[3] = tested on: RPMI-8226 leukemia
[4] = tested on: OVCAR-8 ovarian
[5] = tested on: OVCAR-5 ovarian
[6] = tested on: OVCAR-4 ovarian
[7] = tested on: SK-OV-3 ovarian
[8] = tested on: IGROV1 ovarian
[9] = tested on: OVCAR-3 ovarian
[10] = tested on: HS 578T breast
[11] = tested on: NCI/ADR-RES ovarian
[12] = tested on: T-47D breast
[13] = tested on: BT-549 breast
[14] = tested on: MDA-MB-435 melanoma
[15] = tested on: SW-620 colon
[16] = tested on: MCF7 breast
[17] = tested on: HCT-116 colon
[18] = tested on: HCC-2998 colon
[19] = tested on: KM12 colon

Measured: growth

COC(=O)[C@@H](C)C[C@H](Cc1ccccc1)NC(=O)c1csc([C@@H](C[C@H](C(C)C)N(C)C(=O)[C@@H](NC(=O)CN(C)C)C2CC2)OC(C)=O)n1
inactive: [1] 16.6% | [3] 34.3% | [4] 20.1% | [5] 56.3% | [6] 54.4% | [7] 42.2% | [8] 28.4% | [10] 32.3% | [11] 54.7% | [12] 72.8% | [15] 35.8% | [16] 17.7% | [18] 16%
active: [2] 3.74% | [9] 1.63% | [13] -21.1% | [14] 0.597% | [17] 3.84% | [19] 7.64%

c1ccc(CSC(c2ccccc2)c2ccccc2)cc1
inactive: [1] 115% | [2] 141% | [3] 94.2% | [4] 109% | [5] 104% | [6] 120% | [7] 123% | [8] 107% | [9] 119% | [10] 112% | [11] 106% | [12] 117% | [13] 116% | [14] 114% | [15] 103% | [16] 124% | [17] 89.8% | [18] 107% | [19] 106%

Cn1cc(-c2csc(-c3cn(CCCCN4CCCCC4)c4ccccc34)n2)c2cccnc21
inactive: [5] 96.8% | [6] 82.3% | [7] 87.6% | [8] 70.6% | [10] 61% | [12] 88.4% | [13] 69.2% | [18] 87.2%
active: [1] -55% | [2] -49.5% | [3] -31.1% | [4] -58.8% | [9] -75.2% | [11] -17.4% | [14] -79.6% | [15] -65.2% | [16] -65.9% | [17] -90.4% | [19] 0.281%

CC(=O)c1ccc(C(=O)NCC2CCC3(CC2)OOC2(CCCCC2)OO3)cc1
inactive: [1] 63.4% | [2] 39% | [3] 69.3% | [4] 84.6% | [5] 70% | [6] 75.4% | [7] 99.6% | [8] 12.2% | [9] 83% | [10] 102% | [11] 17.4% | [12] 53.9% | [13] 91.9% | [14] 88% | [15] 22.1% | [16] 81.7% | [17] 79% | [18] 108% | [19] 69.7%

O=C(NCCN1CC1)C(=O)NCCN1CC1
inactive: [1] 55.3% | [2] 19% | [3] 98.5% | [4] 69.3% | [5] 104% | [6] 106% | [7] 98% | [8] 78.5% | [9] 99.6% | [10] 107% | [11] 79.5% | [12] 88.2% | [13] 88.7% | [14] 106% | [15] 84.7% | [16] 65.8% | [17] 87.9% | [18] 89.1% | [19] 97.8%

COC(=O)[C@@H](C)C[C@H](Cc1ccccc1)NC(=O)c1csc([C@@H](C[C@H](C(C)C)N(C)C(=O)[C@@H](NC(=O)C23CC(NC(C)=O)(C2)C3)C2CC2)OC(C)=O)n1
active: [9] -7.77% | [10] 7.48% | [14] -16.5%
inactive: [1] 57.4% | [2] 29.1% | [3] 12% | [4] 69.1% | [5] 103% | [6] 77.7% | [7] 78.9% | [8] 49.4% | [11] 97.8% | [12] 62.7% | [13] 51.5% | [15] 41.3% | [16] 18.9% | [17] 20.6% | [18] 49.3% | [19] 28%

Clc1cccc(NCOOC2(OOCNc3cccc(Cl)c3)CCCCCC2)c1
active: [2] 5.27% | [8] 7.21%
inactive: [1] 92.7% | [3] 91.9% | [4] 93.9% | [5] 96.6% | [6] 97.4% | [7] 105% | [9] 97.1% | [10] 102% | [11] 61.8% | [12] 89% | [13] 101% | [14] 105% | [15] 107% | [16] 87.2% | [17] 90.6% | [18] 107% | [19] 87.9%

C[C@@H]1C[C@@]2(C)[C@@H](CC[C@@H]3[C@@H]2CC[C@]2(C)C(=O)CC[C@@H]32)CC1=O
inactive: [1] 66.2% | [2] 108% | [3] 137% | [4] 62.6% | [5] 93.6% | [6] 103% | [7] 120% | [8] 76.7% | [9] 112% | [10] 81.2% | [11] 102% | [12] 98.9% | [13] 112% | [14] 90% | [15] 99.7% | [16] 99.9% | [17] 69.3% | [18] 109% | [19] 115%

CCCCNC(c1ccc(Cl)cc1)C(O)c1ccc(Cl)cc1 (centres undefined)
active: [1] 9.52% | [2] -34.2% | [3] -15.1% | [15] 2.85% | [16] 3.13% | [17] 5.84% | [18] -55.7%
inactive: [4] 49% | [5] 56% | [6] 65.9% | [7] 79.6% | [8] 27% | [9] 55.6% | [10] 64.2% | [11] 40.9% | [12] 46.4% | [13] 80.6% | [14] 21.4% | [19] 21.6%

O=[N+]([O-])c1cc(I)cc([N+](=O)[O-])c1
inactive: [1] 97.1% | [2] 104% | [3] 101% | [4] 108% | [5] 119% | [6] 79.4% | [7] 125% | [8] 108% | [9] 107% | [10] 122% | [11] 96.6% | [12] 95.8% | [13] 101% | [14] 101% | [15] 106% | [16] 80.7% | [17] 94.8% | [18] 104% | [19] 102%

N#C[Se]CCN1C(=O)c2ccccc2C1=O
inactive: [1] 17.4% | [2] 27.7% | [3] 59.5% | [4] 30.3% | [5] 41.4% | [6] 67.4% | [7] 56.4% | [8] 26.1% | [9] 39.2% | [10] 21.9% | [12] 49.9% | [13] 34.3% | [14] 20.8% | [15] 23.9% | [16] 25.4% | [18] 53.1% | [19] 43%
active: [11] 9.97% | [17] 9.26%

CCOC(=O)[C@@H](C)C[C@H](Cc1ccccc1)NC(=O)c1csc([C@@H](C[C@H](C(C)C)N(C)C(=O)[C@@H](NC(=O)[C@H]2CCCCN2C)C(C)(C)CC)OC(C)=O)n1
active: [2] -4.98% | [3] -1.78% | [9] 2.01% | [10] -9.16% | [13] -40.2% | [14] -60.8% | [17] 0% | [19] 1.89%
inactive: [1] 13.5% | [4] 10.6% | [5] 28% | [6] 30.4% | [7] 26.9% | [8] 14.5% | [11] 14.7% | [12] 70.7% | [15] 21.9% | [16] 24.2% | [18] 11.9%

Nc1c(F)cc(-c2nc3cc(F)ccc3[se]2)cc1Br
active: [5] 8.24% | [8] 5.47% | [12] -9.56% | [16] 2.12% | [18] -35.1%
inactive: [1] 91.2% | [2] 15.7% | [3] 35.1% | [4] 93.1% | [6] 30.1% | [7] 39.7% | [9] 40.8% | [10] 96.6% | [11] 89.8% | [13] 43% | [14] 94.2% | [15] 84.4% | [17] 15.5% | [19] 38.8%

COC(=O)[C@@H](C)C[C@H](Cc1ccccc1)NC(=O)c1csc([C@@H](C[C@H](C(C)C)N(C)C(=O)[C@@H](NC(=O)[C@H]2CCCCN2C)c2ccc(F)cc2)OC(C)=O)n1
active: [1] 8.23% | [2] 6.27% | [9] -17% | [10] 1.1% | [11] 5.55% | [13] 0.368% | [14] -27.7% | [17] 3.28% | [19] -3.41%
inactive: [3] 17.9% | [4] 26.8% | [5] 20.7% | [6] 48.4% | [7] 21.2% | [8] 27% | [12] 45.7% | [15] 22.8% | [16] 22.3% | [18] 10.1%

COC(=O)[C@H](Cc1ccccc1)NNC(=O)c1csc([C@@H](C[C@H](C(C)C)N(C)C(=O)[C@@H](NC(=O)[C@H]2CCCCN2C)C2CC2)OC(C)=O)n1
active: [1] 7.86% | [2] 5.77% | [3] 7.38% | [9] 4.06% | [10] 9.52% | [13] -0.476% | [14] -55.8% | [17] 1.19% | [19] 5.13%
inactive: [4] 24.1% | [5] 32.5% | [6] 41.3% | [7] 19.8% | [8] 27.4% | [11] 32.9% | [12] 37.7% | [15] 24.4% | [16] 16.3% | [18] 10.8%

CCCCCCCCC(CO)NCCc1ccccc1 (centres undefined)
inactive: [1] 60.5% | [2] 76.7% | [3] 80.4% | [4] 81.1% | [5] 101% | [6] 108% | [7] 102% | [8] 105% | [9] 107% | [10] 106% | [11] 112% | [12] 96% | [13] 114% | [14] 103% | [15] 96.2% | [16] 103% | [17] 78.8% | [18] 111% | [19] 99.9%
